Results from PubChem BioAssay AID624300 (Southern Research Specialized Biocontainment Screening …, 2012).
Hit rate of the full screen: of about 2,400 compounds, about 360 (15%) were called active.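 How the source made its calls: active means viability falls under 70% at one or more tested concentrations, taken as toxicity; inactive means viability stays over 70% at every dose.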 Only a sample is shown. Entries with a potency or affinity are not part of this list.

Assay: HeLa cell cytotoxicity, dose response, cytotoxicity control for MgcRacGAP inhibitor project (AID 624300)
Settings: CellTiter-Glo luminescence, 24 h; series mostly up to 100 µM

| Structure (SMILES) | outcome |
| --- | --- |
| CCCCn1c(C)cc2cc(O)ccc21 | inactive |
| COc1ccc(N2CCN(C(=O)c3ccccc3N(C)S(=O)(=O)c3ccccc3)CC2)cc1 | inactive |
| COc1cc(CNCc2cc(OC)c(OC)c(OC)c2)cc(OC)c1 | inactive |
| COc1cc2c(cc1NCc1ccc3c(c1)OCO3)oc1ccccc12 | inactive |
| CCc1cc(/C(Cc2cscn2)=N\O)c(O)cc1O | inactive |
| CCN(CC)c1ccc(NC(=O)COC(=O)CCc2cc(OC)c(OC)c(OC)c2)cc1 | inactive |
| O=C(CN1CCN(C/C=C/c2ccccc2)CC1)Nc1ccccc1C(=O)NC1CC1 | inactive |
| COc1cc(CNCc2ccccc2C(F)(F)F)cc(OC)c1 | inactive |
| CCn1c2ccccc2c2cc(N)ccc21 | inactive |
| COc1ccccc1CNCC(=O)NCc1ccc(C)cc1 | inactive |
| CCn1c2ccccc2c2cc(NC(=O)CNC)ccc21 | inactive |
| COc1ccc(/C=N\NC(=O)c2ccc(=O)[nH]n2)cc1O | inactive |
| O=C(c1cccc(F)c1)N1CCN(C2CCCCC2)CC1 | inactive |
| CN(C)CCCNc1ncnc2sc(-c3ccccc3)cc12 | inactive |
| Cc1cc(C)c(OCCCCN2CCC(C)CC2)c(Br)c1 | inactive |
| O=C(CN1CCN(c2ccc(O)cc2)CC1)NC(=O)NCc1ccco1 | inactive |
| COc1cc(/C=N\NC(=O)CNC(=O)C2COc3ccccc3O2)ccc1O (stereo not drawn) | inactive |
| Oc1ccc(C2=Nn3c(nnc3-c3ccco3)SC2)cc1O | inactive |
| CCN(CC)c1ccc(NC(=O)COC(=O)CCC(=O)c2cccs2)cc1 | inactive |
| O=C(Cc1coc2cc(O)ccc12)NNC(=O)c1cccs1 | inactive |
| CN(C)c1ccc(C(=O)NC2(N3CCC3=O)CCCC2)cc1 | inactive |
| Cc1ccc(Nc2c(-c3ccco3)nc3ccccn23)cc1 | inactive |
| Cc1ccn2c(NC3CCCC3)c(-c3ccncc3)nc2c1 | inactive |
| O=CNc1ccc2c(c1)Cc1cccc(NC=O)c1-2 | inactive |

| Structure (SMILES) | outcome |
| --- | --- |
| O=C(CNCc1ccco1)Nc1ccc(Oc2ccccc2)cc1 | inactive |
| Cc1ccccc1OCCn1c(=S)[nH]c2c(N)ncnc21 | inactive |
| CC1CC(C)CN(CC(=O)NC(c2ccccc2)c2ccccc2)C1 (stereo not drawn) | inactive |
| Cc1c(-c2ccccc2)sc(N)c1C(=O)N1CCOCC1 | inactive |
| CCN(CC)c1ccc(NC(=O)C2=CC=CN3CCS(=O)(=O)N=C23)cc1 | inactive |
| CCOc1cc(/C=C2\N=C3CCCCCN3C2=O)ccc1O | inactive |
| CCOC(=O)C1=C(O)/C(=C\c2ccc(O)c(OCC)c2)N=C1C | inactive |
| COc1ccccc1N1CCN(CC(=O)NCC2CCCO2)CC1 (stereo not drawn) | inactive |
| O=C(CSc1nnnn1-c1ccc(F)cc1)c1ccc(O)c(O)c1 | inactive |
| Cc1cc(C)nc(SCC(=O)c2ccc(O)c(O)c2)n1 | inactive |
| COc1cc(/C=N/NC(=O)c2ccc(N3CCCC3=O)cc2)ccc1O | inactive |
| COc1cccc2cc(C(=O)Oc3ccc(NC(C)=O)cc3)c(=O)oc12 | inactive |
| Cc1ccc(C)c(OCC(O)CN2CCC(C)CC2)c1C (stereo not drawn) | inactive |
| Cc1ccc(S(=O)(=O)N2CCN(C(=O)CN3CCN(c4ccc(O)cc4)CC3)CC2)cc1 | inactive |
| O=S(=O)(c1ccc2ccccc2c1)N1CCN(c2ccc(O)cc2)CC1 | inactive |
| COc1cc(C(=O)N/N=C/c2cn(Cc3ccccc3)c3ccccc23)ccc1O | inactive |
| O=C1CCCC(O)=C1C=Nc1ccc(O)cc1 | inactive |
| COc1cc(/C=N/N=C2\CC3CCC2(C)C3(C)C)ccc1O (stereo not drawn) | inactive |
| CCN(CC)c1ccc(/C=N/NC(=O)c2cc3ccccc3[nH]2)cc1 | inactive |
| O=C(C[n+]1ccccc1)N/N=C/c1ccc(O)cc1 | inactive |
| COc1ccc(C)cc1NC(=O)C(NCC(O)c1ccccc1)c1ccccc1 (stereo not drawn) | inactive |
| CCc1nc(Nc2ccc(N3CCN(C(C)=O)CC3)cc2)c2oc3ccccc3c2n1 | inactive |
| CC(=O)N1CCN(c2ccc(NCc3ccccc3)cc2)CC1 | inactive |
| COc1cc(/C=C/C(=O)OCC(=O)c2ccc(OC(F)F)cc2)ccc1O | inactive |

| Structure (SMILES) | outcome |
| --- | --- |
| CCN(CC)c1ccc(NC(=O)c2ccc3c(c2)OCO3)cc1 | inactive |
| CCN(CC)c1ccc(NC(=O)c2ccc(S(=O)(=O)N3CCOCC3)cc2)cc1 | inactive |
| C/C=C(\C)CN1CCN(c2ccc(C)cc2)CC1 | inactive |
| CN1C=CC=C/C1=C(\C#N)c1nc2ccccc2[nH]1 | inactive |
| N#C/C(=C/c1ccc(N2CCOCC2)o1)c1nc2ccccc2[nH]1 | inactive |
| COc1cc(/C=C(\C#N)C(=O)c2c[nH]c3ccccc23)cc(OC)c1O | inactive |
| COc1cc(/C=C(\C#N)C(=O)Nc2ccc3c(c2)OCCO3)ccc1O | inactive |
| N#C/C(=C\c1ccc(N2CCOCC2)o1)c1nc2ccccc2[nH]1 | inactive |
| COc1ccccc1N1CCN(/N=C/c2cc(OC)c(O)c(OC)c2)CC1 | inactive |
| COc1ccc(CN2CCN(Cc3ccccc3F)CC2)cc1OC | inactive |
| CN(c1ccccc1)S(=O)(=O)c1cccc(C(=O)NCCc2ccc(O)c(O)c2)c1 | inactive |
| COc1cccc(OC)c1C(=O)N1CCN(Cc2ccc3c(c2)OCO3)CC1 | inactive |
| COc1cc(/C=C/C(=O)OCC(=O)N(C)Cc2ccccc2)ccc1O | inactive |
| Cc1ccc(C2=NN=C(NC(=O)CSc3nncn3C)SC2)cc1 | inactive |
| COc1cc(/C=N/NC(=O)CC2C(=O)NN=C2C)ccc1O (stereo not drawn) | inactive |
| CCN(CC)c1ccc(NC(=O)CN2C(=O)NC3(CCc4ccccc43)C2=O)cc1 (stereo not drawn) | inactive |
| Nc1ccc(C(=O)c2ccc3c(c2)OCCO3)cc1N | inactive |
| COc1cc(-c2nc3ccccc3s2)ccc1O | inactive |
| Cc1ccc(S(=O)(=O)Nc2nsc(N)n2)cc1 | inactive |
| Oc1ccc(Cc2ccccc2Cl)c(O)c1 | inactive |
| CCOc1cc(/C=N/NC(=O)C(C)Sc2ccccn2)ccc1O (stereo not drawn) | inactive |
| COc1cc(/C=C/C(=O)OCC(=O)N(CC(C)C)c2c(N)n(Cc3ccccc3)c(=O)[nH]c2=O)ccc1O | inactive |
| COc1cc(/C=N\Nc2cc(=O)n(C)c(=O)n2C)ccc1O | inactive |
| COc1ccc(Nc2ccccc2)c(C)c1 | inactive |

| Structure (SMILES) | outcome |
| --- | --- |
| O=[N+]([O-])c1cc([N+](=O)[O-])c2nonc2c1Nc1ccccc1O | inactive |
| Cc1cc(C)c(C)c(S(=O)(=O)N2CCN(c3ccc(O)cc3)CC2)c1C | inactive |
| CCOc1cc(/C=N\NC(=O)c2c(C)nc3ccccn23)ccc1O | inactive |
| Oc1ccc(-c2cn3c(n2)SCC3)cc1 | inactive |
| CCN(CC)c1ccc(NC(=O)COc2ccc(-n3cnnn3)cc2)cc1 | inactive |
| COc1cc(/C=C/CN2CCC(CO)(CC3CCCCO3)CC2)ccc1O (stereo not drawn) | inactive |
| CC(NS(=O)(=O)c1ccc(Cl)cc1)C(=O)OCC(=O)Nc1ccc(N(C)C)cc1 (stereo not drawn) | inactive |
| COC(=O)c1c(NC(=O)CCNCc2ccco2)sc2c1CCC2 | inactive |
| CCN(CC)CCCNCC(=O)Nc1ccc2c(c1)CCC2 | inactive |
| O=c1c2ccccc2n2c(=S)[nH]nc2n1-c1ccccc1 | inactive |
| CN(C)C=NC1=NN(c2cccc(C(F)(F)F)c2)CC1 | inactive |
| Cc1ccc(N2C(N)=C(C#N)C3(C(=O)N(C)c4ccccc43)C3=C2CC(C)(C)CC3=O)cc1Cl (stereo not drawn) | inactive |
| C=C1CC(C(=O)N/N=C/c2ccc(O)cc2)C1 | inactive |
| O=c1c2ccc(F)cc2sn1-c1ccccc1 | inactive |
| CC(=O)Nc1ccc2sn(-c3ccccc3)c(=O)c2c1 | inactive |
| COc1cccc(-c2cc(C(=O)N3CCN(c4ccc(F)cc4)CC3)no2)c1 | inactive |
| COc1ccc(N2C(=O)/C(=C/N(C)C)NC2=S)cc1 | inactive |
| NS(=O)(=O)c1ccc(CCNCC(=O)N2CCC(Cc3ccccc3)CC2)cc1 | inactive |
| CSC1=NN(c2ccccc2)CN(c2ccccc2)N1C | inactive |
| O=C(CNc1ccc(Oc2ccccc2)cc1)N1CCOCC1 | inactive |
| COCC(C)NCc1ccccc1C (stereo not drawn) | inactive |
| C[n+]1ccc(/C=C/c2ccccc2O)c2ccccc21 | inactive |
| CN(C)c1ccc(C=Cc2cnccn2)cc1 | inactive |
| CCOc1ccccc1N1CCN(C/C=C/c2ccc(N(C)C)cc2)CC1 | inactive |

| Structure (SMILES) | outcome |
| --- | --- |
| CCOCCCn1c(=O)c2ccccc2n2c(=S)[nH]nc12 | inactive |
| COc1cc(/C=C(/NC(=O)c2ccccc2)C(=O)Nc2ccc(O)cc2)c([N+](=O)[O-])cc1OC | inactive |
| COc1ccc(CN2CCN(Cc3ccc(C(F)(F)F)cc3)CC2)cc1 | inactive |
| O=C(NCc1ccccc1)/C(=C\c1ccc(O)cc1)NC(=O)c1ccco1 | inactive |
| CC(C)C1=Nc2cccc3cccc(c23)N1 | inactive |
| COc1ccc(OC(=O)COc2cccc(C)c2)cc1 | inactive |
| CN(C)c1ccc2cc(S(=O)(=O)O)cc(O)c2c1 | inactive |
| ON=C1c2ccccc2-c2ccc(O)cc21 | inactive |
| O=C(O)c1ccc2c(c1)C(=O)/C(=C\c1ccco1)C2=O | inactive |
| Clc1nc(NCc2cccnc2)nc(N2CCOCC2)n1 | inactive |
| COc1cc(N)ccc1NC(=O)c1cccs1 | inactive |
| COc1ccc(NC2CCCN(C(=O)c3ccc(C)nc3)C2)cc1 (stereo not drawn) | inactive |
| COc1cc(/C=C/C(=O)OCC(=O)NCCC2=CCCCC2)ccc1O | inactive |
| COc1ccc(OC)c(CN2CCSCC2)c1 | inactive |
| CCOc1cc(N2CCOCC2)c(OCC)cc1NC(=O)c1ccc(C)s1 | inactive |
| CN(C)c1cc2c3ccccc3n(C)c2cc1N | inactive |
| CCOC(=O)SC1=N/C(=C\c2ccc(N(C)C)cc2)C(=O)S1 | inactive |
| Cc1ccc(/C=[N+](\[O-])c2ccc(N(C)C)cc2)c2nsnc12 | inactive |
| COc1ccc(NC2=NCCC2)cc1 | inactive |
| COc1cc(/C=C/C(=O)OCC(=O)N2CCC(Cc3ccccc3)CC2)ccc1O | inactive |
| Cc1ccc2oc(=O)c(/C=C(\O)c3ccccc3)nc2c1 | inactive |
| C/C(=N\NC(=O)CSCc1ccccc1Cl)c1cc(O)ccc1O | inactive |
